For part of these data: Measured potencies and affinities stand elsewhere.
Key:
Set-up in all cases: scale not given: direction of the effect not stated beside the values
[1] = biological target: Protein translocase subunit SecA (Escherichia coli (strain K12)) (UniProt P10408); experiment: Assay to Identify E. coli SecA ATPase Inhibitors; assay type: functional; conditions: 30 µM
[2] = biological target: T1, Ubiquitin-activating enzyme e1, putative (Leishmania donovani (strain BPK282A1)) (UniProt E9BSI1); experiment: Leishmania donovani Ubiquitin Activating Enzyme (LdE1); assay type: functional; conditions: 30 µM
T1 sequence (whole entry): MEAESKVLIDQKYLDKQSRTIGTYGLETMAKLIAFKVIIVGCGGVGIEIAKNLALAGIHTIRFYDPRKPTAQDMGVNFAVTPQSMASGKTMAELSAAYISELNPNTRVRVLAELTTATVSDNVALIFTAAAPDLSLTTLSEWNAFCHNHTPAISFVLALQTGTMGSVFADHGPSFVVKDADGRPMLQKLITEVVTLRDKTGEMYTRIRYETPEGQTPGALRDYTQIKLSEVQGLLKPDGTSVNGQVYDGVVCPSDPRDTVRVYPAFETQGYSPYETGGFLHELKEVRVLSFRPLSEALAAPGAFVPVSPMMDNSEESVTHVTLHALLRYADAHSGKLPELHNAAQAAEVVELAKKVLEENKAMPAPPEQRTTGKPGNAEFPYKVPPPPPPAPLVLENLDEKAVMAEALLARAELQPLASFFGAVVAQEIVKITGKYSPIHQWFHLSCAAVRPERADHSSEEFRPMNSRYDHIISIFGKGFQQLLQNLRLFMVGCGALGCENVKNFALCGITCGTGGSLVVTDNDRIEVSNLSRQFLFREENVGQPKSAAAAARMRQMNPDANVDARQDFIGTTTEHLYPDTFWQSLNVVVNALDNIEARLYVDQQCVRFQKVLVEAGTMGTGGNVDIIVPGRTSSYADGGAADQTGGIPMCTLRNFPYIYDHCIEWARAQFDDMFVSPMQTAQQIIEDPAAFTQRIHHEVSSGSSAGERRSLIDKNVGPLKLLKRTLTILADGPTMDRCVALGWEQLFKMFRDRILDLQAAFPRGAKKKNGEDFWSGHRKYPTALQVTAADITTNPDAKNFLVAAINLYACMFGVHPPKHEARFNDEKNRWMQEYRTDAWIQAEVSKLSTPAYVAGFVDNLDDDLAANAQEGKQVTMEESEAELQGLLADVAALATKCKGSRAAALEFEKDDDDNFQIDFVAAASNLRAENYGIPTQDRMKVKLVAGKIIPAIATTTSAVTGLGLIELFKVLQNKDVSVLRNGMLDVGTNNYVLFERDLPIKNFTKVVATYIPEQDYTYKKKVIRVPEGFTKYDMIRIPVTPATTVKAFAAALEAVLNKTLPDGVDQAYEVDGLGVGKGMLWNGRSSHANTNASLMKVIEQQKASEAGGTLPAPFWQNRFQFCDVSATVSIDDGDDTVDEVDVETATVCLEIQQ

[3] = biological target: Sialic acid-binding Ig-like lectin 9 (Homo sapiens) (UniProt Q9Y336); experiment: Hs-Siglec9 ALPHAscreen SOP 20170721; conditions: 10 µM
Trypanosoma cruzi = experiment: Trypanosoma cruzi phosphomannomutase and mannose-1-phosphate guanylyltransferase assay; assay type: functional; conditions: 10 µM
[4] = biological target: T2, Arginase-2, mitochondrial (Homo sapiens) (UniProt P78540); experiment: in vitro enzyme assay to detect the production of urea directly proportional to the activity of Arginase II; assay type: functional; conditions: 33.3 µM; note: in the data most compounds retested in dose-response had high values
T2 sequence (whole entry): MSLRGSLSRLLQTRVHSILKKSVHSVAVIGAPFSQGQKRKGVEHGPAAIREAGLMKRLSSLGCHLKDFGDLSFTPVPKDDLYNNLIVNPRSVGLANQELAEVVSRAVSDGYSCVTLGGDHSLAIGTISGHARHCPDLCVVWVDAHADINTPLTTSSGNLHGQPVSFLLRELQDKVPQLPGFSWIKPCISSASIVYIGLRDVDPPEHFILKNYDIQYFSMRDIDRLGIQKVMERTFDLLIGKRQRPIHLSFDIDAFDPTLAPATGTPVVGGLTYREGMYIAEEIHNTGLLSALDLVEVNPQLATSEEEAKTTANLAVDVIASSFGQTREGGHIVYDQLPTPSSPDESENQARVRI

[5] = biological target: T3, Proteasome subunit beta (Trypanosoma cruzi) (UniProt O96673); experiment: Trypanosoma cruzi proteasome chymotrypsin-like activity (TcProtChymo) assay.; note: in the data most compounds retested in dose-response had high values; assay type: functional; conditions: 9.37 µM
T3 sequence (whole entry): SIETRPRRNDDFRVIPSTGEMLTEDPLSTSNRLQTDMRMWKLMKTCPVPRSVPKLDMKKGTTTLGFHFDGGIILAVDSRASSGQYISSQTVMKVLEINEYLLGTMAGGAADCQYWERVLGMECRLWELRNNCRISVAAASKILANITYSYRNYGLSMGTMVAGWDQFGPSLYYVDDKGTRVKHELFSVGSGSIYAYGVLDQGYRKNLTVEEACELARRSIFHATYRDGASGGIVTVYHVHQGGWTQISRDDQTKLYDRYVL

Homo sapiens = organism: Homo sapiens; experiment: To identify inhibition of the IFN signalling (Jak-Stat) pathway via expression of an eGFP reporter gene under the control of an IFN-stimulated response element (ISRE) containing MxA promoter.; assay type: functional; conditions: 30 µM
[6] = biological target: T4, Tyrosyl-tRNA synthetase, putative (Trypanosoma cruzi (strain CL Brener)) (UniProt Q4DSP6); experiment: Trypanosoma cruzi tyrosyl tRNA synthetase (TcYRS) _High Tyrosine SOP; assay type: functional; conditions: 30 µM; note: in the data most compounds retested in dose-response had high values
T4 sequence (whole entry): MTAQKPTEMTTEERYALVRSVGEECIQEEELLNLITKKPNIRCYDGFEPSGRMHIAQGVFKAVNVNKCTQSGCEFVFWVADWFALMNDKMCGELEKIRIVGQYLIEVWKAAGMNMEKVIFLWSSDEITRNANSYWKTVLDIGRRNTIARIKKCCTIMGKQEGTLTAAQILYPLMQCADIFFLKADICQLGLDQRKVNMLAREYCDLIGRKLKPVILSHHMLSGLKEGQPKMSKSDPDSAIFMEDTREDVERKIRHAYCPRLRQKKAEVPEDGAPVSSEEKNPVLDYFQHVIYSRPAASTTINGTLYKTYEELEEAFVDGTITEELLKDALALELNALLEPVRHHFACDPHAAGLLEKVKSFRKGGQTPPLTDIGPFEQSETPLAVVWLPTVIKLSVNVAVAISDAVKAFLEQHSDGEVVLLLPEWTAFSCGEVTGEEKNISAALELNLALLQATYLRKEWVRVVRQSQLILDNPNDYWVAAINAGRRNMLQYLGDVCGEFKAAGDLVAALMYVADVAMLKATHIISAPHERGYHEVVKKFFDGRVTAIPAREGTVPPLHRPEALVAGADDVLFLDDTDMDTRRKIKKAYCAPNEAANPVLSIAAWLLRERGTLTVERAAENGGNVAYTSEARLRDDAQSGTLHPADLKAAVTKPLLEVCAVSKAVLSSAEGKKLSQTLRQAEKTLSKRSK

[7] = biological target: T4, Tyrosyl-tRNA synthetase, putative (Trypanosoma cruzi (strain CL Brener)); experiment: Trypanosoma cruzi tyrosyl tRNA synthetase (TcYRS) SOP; assay type: functional; conditions: 30 µM
[8] = biological target: Chromo domain-containing protein 1 (Saccharomyces cerevisiae (strain ATCC 204508 / S288c) (Baker's yeast)) (UniProt P32657); experiment: ScCHD-1 Enzyme Inhibition Assay; assay type: functional; conditions: 30 µM; note: in the data most compounds retested in dose-response had high values
Chain of Chromo domain-containing protein 1 (Saccharomyces cerevisiae (strain ATCC 204508 / S288c) (Baker's yeast)) (P32657 whole entry, the tested form may be a part): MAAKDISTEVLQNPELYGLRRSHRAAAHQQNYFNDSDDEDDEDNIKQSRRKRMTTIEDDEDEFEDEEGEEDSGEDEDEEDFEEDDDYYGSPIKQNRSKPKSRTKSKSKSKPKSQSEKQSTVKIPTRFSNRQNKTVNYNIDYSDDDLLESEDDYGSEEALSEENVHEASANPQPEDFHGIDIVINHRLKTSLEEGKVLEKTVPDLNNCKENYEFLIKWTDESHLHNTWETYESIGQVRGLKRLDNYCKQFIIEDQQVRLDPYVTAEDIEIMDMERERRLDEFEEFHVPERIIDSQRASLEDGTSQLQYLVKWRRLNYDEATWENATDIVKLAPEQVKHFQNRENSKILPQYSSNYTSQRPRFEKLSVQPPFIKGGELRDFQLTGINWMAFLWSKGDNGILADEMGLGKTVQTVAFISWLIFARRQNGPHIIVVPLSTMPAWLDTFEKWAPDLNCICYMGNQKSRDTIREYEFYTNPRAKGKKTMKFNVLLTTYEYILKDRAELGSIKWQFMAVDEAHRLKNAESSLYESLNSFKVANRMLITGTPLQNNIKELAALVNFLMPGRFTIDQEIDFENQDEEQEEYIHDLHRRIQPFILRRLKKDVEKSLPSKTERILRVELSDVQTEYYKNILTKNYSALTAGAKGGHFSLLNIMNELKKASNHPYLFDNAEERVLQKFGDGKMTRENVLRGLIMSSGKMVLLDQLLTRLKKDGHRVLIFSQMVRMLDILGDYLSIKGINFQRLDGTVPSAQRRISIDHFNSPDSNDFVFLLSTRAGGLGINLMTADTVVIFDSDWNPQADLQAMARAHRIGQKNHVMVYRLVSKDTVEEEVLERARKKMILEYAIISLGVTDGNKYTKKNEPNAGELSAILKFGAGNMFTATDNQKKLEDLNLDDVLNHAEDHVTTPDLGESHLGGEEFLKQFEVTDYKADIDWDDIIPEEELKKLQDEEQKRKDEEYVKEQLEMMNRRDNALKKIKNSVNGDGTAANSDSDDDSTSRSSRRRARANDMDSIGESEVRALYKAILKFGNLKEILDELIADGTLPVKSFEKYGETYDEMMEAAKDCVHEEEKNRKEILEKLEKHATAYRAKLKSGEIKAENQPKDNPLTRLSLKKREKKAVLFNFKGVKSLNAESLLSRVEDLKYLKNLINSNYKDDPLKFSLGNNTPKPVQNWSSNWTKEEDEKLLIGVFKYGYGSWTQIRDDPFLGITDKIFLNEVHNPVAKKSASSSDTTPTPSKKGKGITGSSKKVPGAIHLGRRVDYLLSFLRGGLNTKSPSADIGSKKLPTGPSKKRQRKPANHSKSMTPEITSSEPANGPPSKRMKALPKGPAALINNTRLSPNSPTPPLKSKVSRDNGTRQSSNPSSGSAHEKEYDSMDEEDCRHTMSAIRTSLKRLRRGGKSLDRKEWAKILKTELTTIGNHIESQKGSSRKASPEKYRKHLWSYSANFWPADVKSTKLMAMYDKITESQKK

Chain of Protein translocase subunit SecA (Escherichia coli (strain K12)) (P10408 whole entry): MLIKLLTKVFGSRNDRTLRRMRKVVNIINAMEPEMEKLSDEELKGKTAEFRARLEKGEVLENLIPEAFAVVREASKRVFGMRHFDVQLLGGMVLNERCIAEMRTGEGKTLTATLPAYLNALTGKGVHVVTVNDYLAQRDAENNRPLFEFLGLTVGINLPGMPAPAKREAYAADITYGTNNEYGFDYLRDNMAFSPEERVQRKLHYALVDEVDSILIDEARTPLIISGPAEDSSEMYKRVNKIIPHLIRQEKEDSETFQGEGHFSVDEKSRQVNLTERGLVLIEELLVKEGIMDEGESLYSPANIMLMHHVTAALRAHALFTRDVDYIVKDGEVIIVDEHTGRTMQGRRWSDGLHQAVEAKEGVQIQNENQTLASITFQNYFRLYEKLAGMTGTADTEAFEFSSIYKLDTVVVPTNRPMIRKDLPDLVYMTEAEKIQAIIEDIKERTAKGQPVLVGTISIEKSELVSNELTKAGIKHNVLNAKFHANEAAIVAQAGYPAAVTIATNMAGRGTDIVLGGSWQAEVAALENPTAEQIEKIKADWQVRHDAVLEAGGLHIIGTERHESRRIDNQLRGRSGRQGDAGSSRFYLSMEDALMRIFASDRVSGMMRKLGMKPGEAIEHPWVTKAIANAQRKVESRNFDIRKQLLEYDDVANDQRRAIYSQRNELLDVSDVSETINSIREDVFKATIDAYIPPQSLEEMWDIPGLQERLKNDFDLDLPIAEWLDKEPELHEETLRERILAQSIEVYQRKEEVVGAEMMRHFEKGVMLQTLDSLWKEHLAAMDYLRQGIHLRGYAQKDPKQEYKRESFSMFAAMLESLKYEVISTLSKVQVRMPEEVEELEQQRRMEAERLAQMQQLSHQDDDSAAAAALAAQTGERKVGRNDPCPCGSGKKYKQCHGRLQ
Chain of Sialic acid-binding Ig-like lectin 9 (Homo sapiens) (Q9Y336 whole entry): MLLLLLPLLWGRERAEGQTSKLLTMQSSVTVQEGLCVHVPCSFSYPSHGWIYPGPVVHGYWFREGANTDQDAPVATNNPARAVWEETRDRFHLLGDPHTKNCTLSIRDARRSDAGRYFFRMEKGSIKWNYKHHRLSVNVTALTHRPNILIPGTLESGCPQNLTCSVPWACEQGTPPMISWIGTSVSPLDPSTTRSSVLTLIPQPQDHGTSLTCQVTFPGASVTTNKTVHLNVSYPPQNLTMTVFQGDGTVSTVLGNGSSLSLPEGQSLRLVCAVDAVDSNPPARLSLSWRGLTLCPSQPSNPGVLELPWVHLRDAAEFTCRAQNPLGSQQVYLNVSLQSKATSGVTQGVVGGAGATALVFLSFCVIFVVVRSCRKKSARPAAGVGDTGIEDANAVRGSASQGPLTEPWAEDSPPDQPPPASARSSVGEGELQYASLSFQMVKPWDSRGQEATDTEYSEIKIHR

| SMILES | Percent Effect [1] [%] | Percent Effect [2] [%] | Percent Effect [3] [%] | Percent Effect (Trypanosoma cruzi) [%] | Percent Effect [4] [%] | Percent Effect [5] [%] | Percent Effect (Homo sapiens) [%] | Percent Effect [6] [%] | Percent Effect [7] [%] | Percent Effect [8] [%] |
| --- | --- | --- | --- | --- | --- | --- | --- | --- | --- | --- |
| Cc1cc(OCC(=O)N2CCCC(c3ccn[nH]3)C2)no1 (stereo not given) | -3.04 | 5.33 | 5.5 | -5.62 | 3.55 | 6.36 | 3.56 | 3.68 | 7.69 | -8.42 |
| CC(C)=CCN1CCC(c2nccn2Cc2cscn2)CC1 | -6.89 | 5.41 | 7.33 | 9.8 | -5.94 | 9.07 | -16 | 6.92 | 14.6 | -4.64 |
| CN(CC(=O)N1CCCN(Cc2cscn2)CC1)c1cnccn1 | 0.471 | -18.2 | 7.79 | -4.29 | -3.07 | 0.351 | 9.75 | 0 | 4.71 | 5.41 |
| O=C(NCCc1cccnc1)N1CCCC1c1ccsc1 (stereo not given) | -6.89 | 17.9 | -11.1 | 5.73 | 3.69 | 6.74 | 13.9 | 5.26 | 22.9 | -9.16 |
| CCCn1[nH]cc/c1=N\C(=O)CN1CCc2cnc(CC)nc2C1 | 0.849 | 0 | 1.8 | -2.61 | 9.76 | 2.29 | 3.62 | 11.1 | 7.69 | 5.4 |
| CCc1nc(C)ncc1C(=O)N1CCCC(n2nc(C)nc2C)C1 (stereo not given) | -0.229 | -53.9 | -2.48 | 8.92 | -3.69 | 0.0853 | -15.3 | -3.35 | 6.02 | -2.45 |
| Cc1ncnc(NCc2cc3n(n2)CCCN(S(C)(=O)=O)C3)c1C | -4.52 | 8.11 | 3.12 | -1.07 | -1.75 | 7.71 | -0.0892 | 5.85 | 14.6 | -4.37 |
| CC1(C)OCC(CNC(=O)c2cnn(-c3ccc(Cl)cc3)c2N)O1 (stereo not given) | 2.19 | 17.3 | -9.2 | -2.76 | -0.443 | 14 | 15.1 | -6.35 | 2.5 | -22.4 |
| CCc1ccsc1C(=O)N1CCN(C(=O)CC(F)(F)F)CC1 | 2.23 | 18.2 | 11.7 | 1.68 | 1.02 | 10.5 | -19.1 | 6.86 | 23.5 | -4.02 |
| CS(=O)(=O)NCC1CCCN(C(=O)COCc2ccccc2)C1 (stereo not given) | -1.97 | 15.4 | -3.29 | 4.41 | 6.56 | 1.96 | 17.6 | 0.478 | 20.5 | -5.38 |
| CNc1cncc(C2CCCN2Cc2c[nH]cn2)n1 (stereo not given) | -0.293 | 9.33 | -0.612 | -4.14 | 2.21 | 7.88 | 5.77 | 5.29 | 15 | -25.9 |
| Nc1nccc(-c2c[nH]nc2C2CCCCC2)n1 | 1.44 | 10.7 | -1.99 | -6.83 | 3.1 | 17.9 | 99.6 | 1.58 | 0 | -6.8 |
| NC(=O)C1(CCCc2cccnc2)CCCN(c2ncccn2)C1 (stereo not given) | -2.51 | 4 | 3.57 | -3.16 | 0.885 | 3.61 | 8.71 | 4.23 | 5 | -13 |
| COc1ncccc1CNC(=O)c1cccnc1O | -1.81 | 12.8 | -3.2 | 5.35 | 1.23 | 8.79 | -10.7 | 11 | 22.9 | -2.93 |
| COCCc1ncc(CN2CCC(Oc3ccccc3C)CC2)cn1 | -2.3 | 17.3 | 7.21 | 1.58 | -0.443 | 12.6 | 7.38 | 6.35 | 20 | -22.7 |
| O=C(CC1CC1)N1C[C@@H]2CCN(c3cnccn3)C[C@@H]2C1 | -1.69 | 14.3 | 4.05 | 1.69 | 0.913 | 5.06 | 16.8 | 5.8 | 15 | -3.72 |
| CCc1nccn1-c1cncc(C2CCCN2Cc2ccc(F)cc2)n1 (stereo not given) | -7.77 | 4 | 1.71 | 1.97 | 0.443 | -0.328 | 35.7 | 4.23 | 5 | -27.1 |
| CNC(=O)c1ccc(CN(C(=O)c2scnc2C)C2CC2)cc1 | -5.91 | -7.69 | -10.3 | -0.845 | -2.87 | 3.67 | 17.5 | -3.35 | -6.02 | -4.57 |
| COCCc1noc(CNC2CCSC2)n1 (stereo not given) | -5.2 | 5.41 | 11.7 | 7.66 | 1.75 | 9.93 | -4.93 | 5.85 | 17.1 | -3.46 |
| Cc1nn(C)c(N(C)C)c1CNC(C)COc1cccc(F)c1 (stereo not given) | -4.28 | -5.2 | -1.85 | -6.16 | -2.66 | 5.26 | 9.12 | -3.92 | -4.71 | -2.29 |
| CCOC1CCCN(C(=O)c2sccc2-n2cnnn2)C1 (stereo not given) | -1.7 | 20.5 | -9.12 | 8.73 | -1.23 | 13.1 | 21.5 | 8.13 | 22.9 | -4.42 |
| CC(C)NC(=O)N1CCC2(CC(=O)N(c3cccc(C#N)c3)C2)C1 (stereo not given) | -4.66 | -16.9 | 0.438 | -3.6 | -3.64 | 9.8 | -4.77 | -0.526 | -35.9 | -0.524 |
| O=c1cccnn1CC1CN(Cc2ccsc2)Cc2nccn2C1 (stereo not given) | -8.45 | -40.3 | 11 | -1.66 | 3.64 | 8.91 | -4.15 | 14.2 | 15.4 | 4.94 |
| Cc1ccc(Oc2ccc(NC(=O)NCC3CCOC3)cn2)cc1C (stereo not given) | -2.89 | 10.3 | -3.96 | 7.98 | 6.97 | 8.79 | -3.33 | 4.31 | 20.5 | -8.82 |

From ChEMBL document CHEMBL3988442, “University of Dundee, Small-Polar-MMV Screening Library” (2021)
